Screening data from PubChem BioAssay.
TEAD-YAP block – TEAD-YAP interaction inhibition; hit rate 1.4% among 640,000; AID 1259422; inhibition, % at 9.12 µM; HEK-TIYL cells, TEAD-Gal4/YAP UAS-luciferase luminescence; in the data active means inhibition above about 32%
GPR151 ag – human GPR151 activation; activation, % at 11.2 µM; Q8TDV0; PathHunter beta-arrestin GPR151 cells, luminescence; hit rate 1% among 650,000; in the data active means activation above about 4.9%
FBW7 act – human FBW7 E3 ligase activation, primary screen; normalized activity (activation), % at 26.1 µM; Q969H0; AlphaScreen FBW7–phospho-cyclin E peptide binding, activator screen; hit rate 0.13% among 650,000; in the data active means normalized activity above about 1.9%;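 further: purified mutant Fbw7 with reduced substrate affinity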
Target sequence (Q969H0 whole entry, looked up): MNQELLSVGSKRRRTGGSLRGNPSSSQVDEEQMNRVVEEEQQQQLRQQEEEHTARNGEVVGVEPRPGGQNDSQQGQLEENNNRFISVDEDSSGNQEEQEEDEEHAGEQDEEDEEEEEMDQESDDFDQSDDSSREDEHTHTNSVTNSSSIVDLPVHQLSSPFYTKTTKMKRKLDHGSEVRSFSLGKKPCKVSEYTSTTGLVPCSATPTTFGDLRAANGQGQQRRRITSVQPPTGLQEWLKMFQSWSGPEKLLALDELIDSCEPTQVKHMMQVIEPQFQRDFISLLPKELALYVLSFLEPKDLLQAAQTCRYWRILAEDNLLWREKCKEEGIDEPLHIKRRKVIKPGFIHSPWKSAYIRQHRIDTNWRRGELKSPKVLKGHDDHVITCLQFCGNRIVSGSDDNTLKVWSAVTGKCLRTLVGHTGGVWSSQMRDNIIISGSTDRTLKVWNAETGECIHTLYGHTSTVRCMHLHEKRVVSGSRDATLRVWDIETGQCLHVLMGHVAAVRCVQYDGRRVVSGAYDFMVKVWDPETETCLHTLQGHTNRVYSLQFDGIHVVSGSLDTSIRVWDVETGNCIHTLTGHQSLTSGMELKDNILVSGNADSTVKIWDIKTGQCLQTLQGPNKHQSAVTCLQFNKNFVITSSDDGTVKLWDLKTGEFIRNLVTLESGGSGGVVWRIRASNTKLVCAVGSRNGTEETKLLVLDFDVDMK
MITF inh – human MITF inhibition, primary screen | O75030 | AlphaScreen MITF homodimerization, bead proximity signal | inhibition, % at 2.6 µM | hit rate 0.91% among 650,000 | AID 1259374; in the data active means inhibition above about 50%
A number is an active result; i = inactive; nt = no result shown; ! = not active in a repeat. Sampled rows, rich in hits. Any-hit rate of the full collection: about 3.5%.

SMILES	TEAD-YAP block	GPR151 ag	FBW7 act	MITF inh
c1ccc(CN2CCC(N3CCN(Cc4ccccn4)CC3)CC2)cc1	i	i	i	i
COc1ccccc1NC(=S)N/N=C/c1ccc2c(c1)OCCO2	60.6	i	i	i
c1ccc(Nc2nc(NC3CC3)c3ncn(-c4ccccc4)c3n2)cc1	47	i	i	i
Cc1cccn2c(=O)c(/C=C3\SC(=S)N(C(C)C)C3=O)c(NCc3ccco3)nc12	i	i	i	i
COc1ccc2ccccc2c1/C=C1/SC(=Nc2ccccc2)NC1=O	43.6	i	i	i
O=C(CC1c2ccccc2Oc2ccccc21)Nc1ccccn1	i	i	i	i
COC(=O)c1cccc(NC(=O)COc2cc(C)ccc2C(C)(C)C)c1	i	i	i	i
NCCCC[C@@H]1NC(=O)[C@@H]2C[C@H](NCc3sc4ccccc4c3Cl)CN2C1=O	33	i	i	i
CN1CCN(CCCNc2ccnc3cc4ccccc4cc23)CC1	75	i	i	i
Cc1nn2c(=O)/c(=C/c3ccco3)sc2nc1=O	i	i	i	77
CC1Cc2cc(S(=O)(=O)N(C)CC(=O)Nc3cccnc3)ccc2N1C(=O)C1CC1 (stereo not drawn)	39.3	i	i	i
c1cc(-n2cnc(N3CCOCC3)n2)ccc1Nc1ncc2ccc(-c3cn[nH]c3)cc2n1	96	i	i	i
Cc1ccc(C(=O)Nc2ccc3c(c2)OCO3)cc1	44.3	i	i	i
Cc1nc2c(ccc3nc(NC(=O)c4ccco4)sc32)s1	50.0	i	i	i
CCCCC[C@H]1O[C@H]1C/C=C\C/C=C\C/C=C\CCCC(=O)O	nt	i	nt	i
Cn1nc(CC(=O)NCC2COc3ccccc3O2)c2ccccc2c1=O (stereo not drawn)	36.0	i	i	i
COCc1ccc(-c2ccc(OC3CCN(c4nccc(OC)n4)CC3)cc2)cc1	i	i	i	i
CCOC(=O)C1=C(C)N=c2s/c(=C\c3ccc(-c4ccc(C(=O)O)cc4)o3)c(=O)n2C1c1ccccc1OC (stereo not drawn)	i	i	i	i
CCOc1ccccc1N1CCN(C(=O)c2cc(OC)c(OC)c(OC)c2)CC1	64	i	i	i
Cc1cc(C)c2oc(-c3ccc(N)cc3O)nc2c1	37	i	i	i
COc1cc(Nc2nc(-c3ccc(C(=O)N4CCN(C)CC4)cc3)nc3c2ncn3C(C)C)cc(OC)c1OC	i	i	i	i
CCCNc1cc(C)nc(Oc2ccccc2)n1	80.3	i	i	i
CN(C)c1ccc(C2N=C(c3ccccc3)NO2)cc1 (stereo not drawn)	35	i	i	i
COc1nsc(SC)c1C(N)=O	i	i	i	i
Fc1ccc(-c2cc(NC3CC3)nc(-c3ccccn3)n2)cc1	90	i	i	i
SMILES	TEAD-YAP block	GPR151 ag	FBW7 act	MITF inh
COc1ccc(C2=N/C(=C/c3cccnc3)C(=O)O2)cc1Br	i	i	i	i
CCCCc1ccc(-c2nc(Nc3cc(Oc4ccc(F)cc4)cc([N+](=O)[O-])c3)c3ccccc3n2)cc1	i	i	i	i
CN(C)c1ccc(N=Cc2sc3ccccc3c2O)cc1	76.2	i	i	i
COc1ccc(S(=O)(=O)N2CCCN(Cc3ccccc3C)CC2)cc1	i	i	i	i
O=C(Oc1ccc(N2C(=O)C=CC2=O)cc1)c1cccc2ccccc12	i	i	1.9	i
COC(=O)c1ccc(-c2nc3cc(NC(C)=O)c(N)cc3o2)cc1	i	i	i	i
O=C(COC(=O)c1cc([N+](=O)[O-])ccc1NCCO)Nc1ccc(F)c(Cl)c1	i	i	i	i
O=[N+]([O-])c1cc(C(F)(F)F)ccc1NCCNCCO	i	i	i	i
CC(C)n1cnc2c(NCc3nc4ccccc4[nH]3)nc(Nc3ccccc3)nc21	63.6	i	i	i
COc1ccc(-c2nc(NCc3nc4ccccc4[nH]3)c3ncn(C(C)C)c3n2)cn1	48	i	i	i
O=C(N/N=C/c1ccc(F)cc1)c1cc2sccc2[nH]1	48.9	i	i	i
COc1ccc(/C=C2\C(=O)Nc3ccc(Br)cc32)c(OC)c1OC	52.8	i	i	i
Cc1ncoc1C(=O)Nc1ccc(C(F)(F)F)cc1	i	i	i	i
CCOC(=O)c1[nH]c(C)c(C(=O)c2ccccc2)c1C	48.0	i	i	i
c1coc(-c2ncc3ccccn23)c1	i	i	i	i
COCCCNCCCOc1ccc(Cl)cc1C(C)(C)C	i	i	i	i
O=C(Nc1ccc(S(=O)(=O)Nc2nccs2)cc1)C(Cl)Cl	i	i	i	i
O=C(NCc1ccccc1)c1nn2c(C(F)(F)F)cc(-c3ccc(Br)cc3)nc2c1Br	i	i	i	i
CNC(=O)/C(=C/c1ccco1)NC(=O)c1ccc(C)cc1	i	i	i	i
CCCC(=O)NC(c1cccs1)c1ccc2cccnc2c1O (stereo not drawn)	86	i	i	i
COc1ccccc1NC(=O)Cn1cnc2sc(C(=O)Nc3ccc(C(F)(F)F)cc3)c(C)c2c1=O	i	i	2.2	i
CN(C)c1ccc(NC(=O)C2CC3CCCC(C2)C3=O)cc1 (stereo not drawn)	i	i	i	i
O=C1[C@@H]2C[C@H](NCc3ccc4ncccc4c3)CN2C(=O)[C@@H]2CCCN12	i	i	i	i
O=C(c1cc(-c2ccncc2)nc2ccccc12)N1CCN(c2ccccn2)CC1	57.7	i	i	i
Cc1cc(Nc2nccc(-c3cc(C#N)cc(N4CCOCC4)c3)n2)ccc1N1CCOCC1	i	i	i	i
SMILES	TEAD-YAP block	GPR151 ag	FBW7 act	MITF inh
COc1ccc(NC(=O)c2cc3c(CO)cnc(C)c3oc2=Nc2cc(C)cc(C)c2)cc1	i	i	i	i
CC(C)(C)c1ncn(-c2ccc(Nc3nccc(-c4cn[nH]c4)n3)cc2)n1	63	i	i	i
CC1=C(C(=O)OCCc2ccccc2)C(c2ccc(F)c(F)c2)C2=C(CCCC2=O)N1 (stereo not drawn)	i	i	i	i
CN1CCN(C(=O)c2ccc(-c3nc(NCc4nc5ccccc5[nH]4)c4ncn(C5CCCCC5)c4n3)cc2)CC1	i	i	i	i
O=C1N=C(c2ccccc2)S/C1=C/C=C\c1ccccc1	i	i	i	i
COc1ccc(C=C(C(=O)Nc2ccccc2OC)C(=O)Nc2ccccc2OC)cc1O	57	i	i	i
CNC(=O)c1ccccc1Nc1cc(Nc2ccc(N3CCOCC3)cc2)ncc1C(F)(F)F	75	i	i	i
O=C1ON=C(c2ccccc2)/C1=C/c1c(OCc2ccc(Cl)cc2)ccc2ccccc12	i	i	i	i
CC(=O)N(C1=C(N2CCCC2)C(=O)c2ccccc2C1=O)c1ccc(Cl)c(Cl)c1	i	i	i	i
CC(C)N(Cc1nc(-c2ccccc2)no1)C(=O)CN1C(=O)c2ccccc2C1=O	i	i	i	i
Cc1cc(Nc2ccc3c(c2)OCCO3)nc(-n2nc(C)cc2C)n1	87	i	i	i
